Rows were chosen to be rich in hits. Some 3.1% of all compounds tested hit in one or more screens of this group.
GSIS activator: GLuc luminescence reporter in INS-1E cells, primary screen for activators of glucose-dependent secretion of insulin; activation, % at 16.6 µM; 0.61% of 370,000 active; INS-1E GLuc reporter insulin secretion, 2-3 h;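 active = lowest replicate activation of at least 40%, so every replicate reaches that level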;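 also: 0% = median of neutral control wells and 100% = median of IBMX positive control wells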
EWS-Fli block: EWS/Fli transcriptional activity inhibition; A673 NR0B1-luciferase reporter, viability-normalised; inhibition, % at 12.6 µM; 0.67% of 350,000 active;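 active = mean inhibition of at least 50% after viability correction, with every replicate also passing that limit; inconclusive = mean reaches 50% but only one of two replicates passes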;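 also: firefly luciferase signal divided by Alamar Blue viability fluorescence both relative to DMSO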
PAX8 inh HTS: lowers PAX8-driven luciferase in RMG-I cells | 1.2% of 360,000 active | RMG-I TPO-luciferase reporter, SteadyGlo, 24 h | inhibition, % at 12.6 µM;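 active = mean replicate inhibition at least 60% with every replicate also reaching 60%; inconclusive = only one of the two criteria is met; inactive = mean below 60% and not all replicates reaching 60%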;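 also: luciferase light reporting Pax8 driven TPO promoter activity; plate controls were median of neutral control wells for no effect and mitoxantrone controls for full effect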
miR122 inh: blocks miR-122 activity in Huh7 sensor cells; Huh7 miR-122 Renilla luciferase sensor, 48 h; neutral wells = 0, positive control = 100; activation (reporter increase), % at 12.5 µM; 0.3% of 340,000 active; AID 602342;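 active = mean replicate activation score at least 90 and every replicate individually at or above 90; inconclusive = only one of the two criteria met; inactive = neither criterion met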;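 also: higher luciferase means less miR-122 activity so hits act as miR-122 inhibitors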
C2C12 statin: suppression of simvastatin myotoxicity. rescue of ATP level, % at 7.49 µM. AID 602340. 0.78% of 330,000 active. C2C12 myotubes + simvastatin, ATP luminescence, 48 h; scaled: DMSO 0, geranylgeraniol control 100;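 active = mean ATP rescue above about 67%, or every replicate alone reaching that limit, limit read from the data, passing the limit was not always enough; inconclusive = no clear call, values can overlap the other calls; inactive = mean under the limit and some replicate under it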;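 also: myotubes were challenged with 10 µM simvastatin during compound exposure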
Env fusion inh: HIV envelope-mediated fusion inhibition; 1.1% of 360,000 active; inhibition, % at 12.3 µM; HeLa-JRFL Env/CEM21 cell fusion, luciferase; AID 651610;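 active = mean replicate inhibition score of at least 50 and every replicate individually at or above 50; inconclusive = only one of the two criteria met; inactive = mean below 50 and not all replicates reaching 50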;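 also: 0% = plate neutral controls and 100% = maraviroc near 300 nM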
Numbers without * were called inactive; ? = inconclusive; / = no result given; [ ] = another dose, or the depositor's remark.

SMILES | GSIS activator | EWS-Fli block | PAX8 inh HTS | miR122 inh | C2C12 statin | Env fusion inh
COc1ccc(NC(=O)Nc2ccc3c(c2)C(=O)N([C@@H](C)CO)C[C@H](C)[C@@H](CN(C)Cc2ccc(C(F)(F)F)cc2)OCCCC[C@@H](C)O3)cc1 | -25 | 9 | 69* | 0[16.7 µM] | -258 | 26[16.7 µM]
COc1ccc(/C=N/NS(=O)(=O)c2ccc(C)cc2)cc1OC(=O)c1ccccc1 | / | / | / | 14 | -10 | /
C/C=C/c1ccc2c(c1)O[C@H](CN(C)C(=O)c1cnccn1)[C@@H](C)CN([C@@H](C)CO)S2(=O)=O | 26 | 0 | -27 | -2[16.7 µM] | -15 | -1[16.7 µM]
O=C(OCc1ccccc1)c1cc(S(=O)(=O)N2CCCCC2)ccc1N1CCOCC1 | -11 | 20 | 2 | 7 | 1 | -2
COC(=O)C1=C(N)OC2=C(C(=O)CC(C)(C)C2)C1c1ccoc1 (configuration not stated) | / | / | / | -7 | 98* | /
CO[C@@H]1CN(C)C(=O)c2cc(NS(C)(=O)=O)ccc2OC[C@@H](C)NC[C@@H]1C | 3 | / | / | / | / | /
Cc1ccc(S(=O)(=O)N(C)C[C@@H]2Oc3cc(C#Cc4ccncc4)ccc3S(=O)(=O)N([C@H](C)CO)C[C@@H]2C)cc1 | 6 | 28 | 78* | -26[16.7 µM] | -17 | /
Cc1cccnc1C(NC(=O)C1CCN(Cc2ccc(Oc3ccccc3)cc2)CC1)c1ccccc1 (configuration not stated) | / | / | / | -18 | 8 | /
CCCCNc1nc(N)ncc1[N+](=O)[O-] | 55* | 4 | 5 | -3 | 7 | -9
CN1CCN(S(=O)(=O)c2ccc3c4c(cccc24)C(=O)N3)CC1 | 10 | 11 | -2 | -5 | -12 | 4
Cc1ccc(S(=O)(=O)N(C)C[C@H]2Oc3ccc(NC(=O)Nc4cccc5ccccc45)cc3C(=O)N([C@H](C)CO)C[C@@H]2C)cc1 | 28 | 4 | 10 | -8[16.7 µM] | -20 | 66*[16.7 µM]
Cc1cc2c(cc1C)CSC(c1c(O)ccc3ccccc13)SC2 | 185* | / | 49 | 1 | 1 | 15
Nc1c(Cl)ncnc1N/N=C/c1ccccn1 | 25 | / | 67* | / | / | /
CCc1c(C(=O)NCc2ccccc2Cl)[nH]c(C)c1C(C)=O | / | / | -9 | 118* | 28 | -14
CN(c1ccc(C(=O)NCc2ccco2)cc1)S(C)(=O)=O | / | / | -11 | 1 | 107* | -31
Cc1cccc(C)c1NS(=O)(=O)c1ccc(F)cc1 | -2 | / | / | -2 | 115* | /
CCOC(=O)c1cnc(-n2nc(C)cc2C)nc1NC1CCCCC1 | / | / | / | -15 | -4 | 105*
CC(=O)N(C)c1ccc(OCC(O)COc2ccc(N(C)C(C)=O)cc2)cc1 | / | / | / | 2 | 125* | /
COc1cc(NS(=O)(=O)c2ccc(NC(=S)NC(=O)c3cccs3)cc2)nc(OC)n1 | -3 | -1 | -7 | / | / | -1
CC(C)CNC(=S)Nc1ccc(Oc2ccccc2)cc1 | 85* | -5 | -13 | / | / | -38
CN(C)C(=O)[C@]1(Cc2ccccc2N=[N+]=[N-])N=C(c2ccc(OCCCO)cc2)O[C@@H]1c1ccccc1 | / | 19 | 11 | / | / | 27[16.7 µM]
C[C@@H]1CCCCO[C@H](CN(C)Cc2ccc3c(c2)OCO3)[C@H](C)CN([C@@H](C)CO)C(=O)c2cc(NC(=O)Nc3ccc(C(F)(F)F)cc3)ccc2O1 | -8 | 75* | 63* | -24[16.7 µM] | / | 15[16.7 µM]
C[C@@H]1CN([C@@H](C)CO)C(=O)c2c(c3ccccc3n2C)-c2ccccc2CO[C@H]1CN(C)C(=O)Nc1ccc2c(c1)OCO2 | 4 | -12 | 97* | / | / | 14[16.7 µM]
CC(C)NC(=O)C1=NN(c2ccccc2)C(=O)CC1 | -3 | -12 | 6 | 0 | 3 | 4
C=CC(C)n1c(Br)nc2c1c(=O)[nH]c(=O)n2C (configuration not stated) | 18 | / | / | 154* | / | 23
SMILES | GSIS activator | EWS-Fli block | PAX8 inh HTS | miR122 inh | C2C12 statin | Env fusion inh
C[C@@H]1CN([C@H](C)CO)C(=O)c2cc(NC(=O)Nc3ccc(F)cc3)ccc2O[C@@H](C)CCCCO[C@H]1CN(C)Cc1ccc2c(c1)OCO2 | -20 | 68* | 66* | 4[16.7 µM] | -398 | 20[16.7 µM]
C[C@@H]1CCCCO[C@@H](CN(C)Cc2ccc(C(F)(F)F)cc2)[C@H](C)CN([C@@H](C)CO)C(=O)c2cc(NC(=O)c3ccncc3)ccc2O1 | 7 | 18 | -11 | -11[16.7 µM] | 121* | -2[16.7 µM]
CCC(=O)Nc1ccc2c(c1)C(=O)N(C)C[C@@H](OC)[C@H](C)CN(CC1CCCCC1)[C@@H](C)CO2 | -18 | -6 | / | -14[16.7 µM] | 2 | /
COCC(=O)N1CC2(C1)CN(C(=O)NC1CCCC1)[C@H](CO)c1c2c2ccc(OC)cc2n1C | -3 | -2 | -11 | / | / | /
COc1cccc(/C=N/Nc2ncccc2[N+](=O)[O-])c1OC | / | 66* | 35 | 9 | / | ?
CCC(=O)N1CCCCN2[C@H](C1)[C@@H](c1ccc(C#Cc3ccccc3F)cc1)[C@@H]2CO | -19 | 9 | 8 | 11[16.7 µM] | -31 | /
C[C@@H]1CCCCO[C@@H](CN(C)CC2CCCCC2)[C@H](C)CN([C@H](C)CO)C(=O)c2cc(NC(=O)NC3CCCCC3)ccc2O1 | 21 | 7 | 12 | -11[16.7 µM] | -162 | 70*[16.7 µM]
